Values joined by “and” are separate entries in the source; they are usually repeats but may differ in a detail not shown here. Equal values may be shown once. Read-outs that look alike come from different tables or passages of the source.
Experiments:
GRK1 = settings: concentration: 1 μM, replicates: in singlicate, n = 1
GRK2 = system: T1, GRK2; settings: concentration: 1 μM, replicates: in singlicate; n = 1
T1 construct: gene ADRBK1

GRK3 = system: T2, GRK3; settings: concentration: 1 μM, replicates: in singlicate, n = 1
T2 construct: gene ADRBK2

GRK4 = settings: concentration: 1 μM, replicates: in singlicate, n = 1
GRK7 = settings: concentration: 1 μM, replicates: in singlicate; n = 1
GSK3A = settings: concentration: 1 μM, replicates: in singlicate, n = 1
GSK3B = settings: n = 1
HASPIN = system: T3, HASPIN; settings: concentration: 1 μM, replicates: in singlicate, n = 1
T3 construct: gene GSG2

HCK = settings: concentration: 1 μM, replicates: in singlicate, n = 1
HIPK1 = settings: concentration: 1 μM, replicates: in singlicate, n = 1
[1] = concentration: 1 μM, replicates: in singlicate
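Also: KINOMEscan kinase panel screen.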

Compound | %Inh (GRK1) [%] | %Inh (GRK2) [%] | %Inh (GRK3) [%] | %Inh (GRK4) [%] | %Inh (GRK7) [%] | %Inh (GSK3A) [%] | %Inh (GSK3B; [1]) [%] | %Inh (HASPIN) [%] | %Inh (HCK) [%] | %Inh (HIPK1) [%] | %Inh (GSK3B; 1 µM) [%] | %Inh (GRK1; 1 µM) | %Inh (GRK3; 1 µM) | %Inh (GRK4; 1 µM) | %Inh (GSK3A; 1 µM) | %Inh (GSK3B; concentration: 1 μM, replicates: in singlicate, 1 µM) | %Inh (HASPIN; 1 µM) | %Inh (HCK; 1 µM) | %Inh (HIPK1; 1 µM)
COc1ccc(NC(=O)c2ccc(-c3cc(-c4nnc(C)o4)ccc3C)cc2)cc1 [GW595885] | 0 | 0 | 99.2 | 22 | 0 | 32 | 0 | 21 | 0 | 0 |  |  |  |  |  |  |  |  | 
CN1c2ccc(-c3ccc(C(=O)NCCO)cc3)cc2-c2[nH]ncc2S1(=O)=O | 4 | 0 | 0 | 1 | 22 | 8 | 32 | 21 | 16 | 67 |  |  |  |  |  |  |  |  | 
O=C(Nc1ccccc1)Nc1ccc(Oc2ccc3nccn3n2)cc1 | 11 | 0 | 0 | 17 | 0 | 14 | 0 | 0 | 7 | 26 |  |  |  |  |  |  |  |  | 
CSc1ccc(NC2=C(c3ccccc3Cl)C(=O)NC2=O)cc1 [SB-342411] | 0 | 0 | 0 | 3 | 0 | 81 |  | 0 | 0 | 8 | 29 |  |  |  |  |  |  |  | 
CC(C)(C)OC(=O)NC1CCCN(c2cc(-c3ccc4c(N)n[nH]c4c3)nc(N)n2)C1 (centres unmarked) [GSK2286096] | 0 | 0 | 0 | 0 | 0 | 0 | 11 | 1 | 0 | 0 |  |  |  |  |  |  |  |  | 
COc1cc2ncnc(Nc3ccc(OCc4ccccc4Br)c(Cl)c3)c2cc1OC.Cl [GI261590] | 0 | 0 | 41 | 0 | 0 | 0 | 10 | 34 | 25 | 0 |  |  |  |  |  |  |  |  | 
Nc1nc(-c2cccnc2)c(-c2ccnc3ccccc23)s1 [GW684083] | 0 | 1 | 39 | 8 | 0 | 11 | 7 | 83 | 0 | 11 |  |  |  |  |  |  |  |  | 
CC(=O)Nc1n[nH]c2ncc(-c3ccccc3)cc12 [SB-548492] | 26 | 0 | 0 | 18 | 31 | 78 |  | 42 | 9 | 45 | 50 |  |  |  |  |  |  |  | 
COc1ccc(-c2nc3n(c2-c2ccncc2)CCC3)cc1 [SKF-104493] |  | 0 |  |  | 0 |  |  |  |  |  |  | 11% and 12% | 5% and 0% | 27% and 2% | 0% and 17% | 27% and 1% | 28% and 0% | 10% and 0% | 8% and 0%
CSc1nn2c(=O)cc(N3CCOCC3)nc2n1Cc1cccc(Cl)c1Cl [GSK2347225] | 20 | 0 | 0 | 17 | 0 | 16 | 8 | 0 | 0 | 11 |  |  |  |  |  |  |  |  | 
Cn1cc(-c2ccc3c(c2)CCN3C(=O)Cc2cccc(C(F)(F)F)c2)c2c(N)ncnc21 [GSK2606414] | 5 | 4 | 0 | 100 | 0 | 0 | 0 | 0 | 0 | 0 |  |  |  |  |  |  |  |  | 
FC(F)(F)c1cc(Nc2nccc(-c3c(-c4ccc(Cl)cc4)nn4ncccc34)n2)ccc1Cl [GW829351] | 0 | 0 | 0 | 10 | 0 | 26 | 0 | 0 | 0 | 3 |  |  |  |  |  |  |  |  | 
Nc1nc(-c2ccc3c(N)n[nH]c3c2)cc(N2CCCCC2)n1 [GSK2228768] | 0 | 0 | 30 | 0 | 0 | 0 | 0 | 0 | 0 | 0 |  |  |  |  |  |  |  |  | 
NC(=O)c1sc(-n2cnc3ccccc32)cc1OCc1ccccc1F [GSK1024306] | 0 | 0 | 21 | 7 | 0 | 7 | 0 | 49 | 0 | 0 |  |  |  |  |  |  |  |  | 
COc1cc2c(Nc3cccc(NC(=O)c4ccccc4)c3)ncnc2cc1OCCCN1CCOCC1 [GSK223810] | 0 | 14 | 0 | 15 | 0 | 0 | 0 | 0 | 0 | 0 |  |  |  |  |  |  |  |  | 
Fc1cccc(COc2ccc(Nc3ncnc4cc[nH]c34)cc2Cl)c1 | 22 | 20 | 3 | 35 | 23 | 12 | 8 | 0 | 24 | 27 |  |  |  |  |  |  |  |  | 
CC(C)N1CCC(n2cnc(-c3ccc(F)cc3)c2-c2ccnc(N)n2)CC1 [SB-223132] | 0 | 0 | 0 | 4 | 0 | 17 | 0 | 12 | 0 | 30 |  |  |  |  |  |  |  |  | 

Reference: PMC5540273 (PLoS ONE, 2017)
